Measurements taken from PubChem BioAssay AID1159580 (chemical genetic matrix, 2015).
In all, about 5,500 compounds went through this assay and about 2,000 (36%) were called active. Roughly 18% stayed inconclusive and do not appear here. The list shows a part of the results. A number with no mark means an inactive call. Rule as the data show it: active = normalized growth mostly below about 0.91 (no sharp cut-off); inconclusive = no clear call, values can overlap the other calls; inactive = mostly above about 0.92.

Assay: chemical genetic growth profiling, strain panel (AID 1159580);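 also: tested at 20 µM; growth read once vehicle control cultures reached saturation at 30 °C; 1 = growth at the plate median or of vehicle wells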
Settings: S. cerevisiae deletion strains, growth OD

Structure (SMILES): O=C(Nc1cccc(Cl)c1)O/N=C1\CCCc2occc21
- normalized growth (locus YAR019C, strain CDC15, stronger effect = lower value): 0.937
- normalized growth (locus YBL105C, strain PKC1, stronger effect = lower value): 0.952
- normalized growth (locus YBR135W, strain CKS1, stronger effect = lower value): 0.936
- normalized growth (locus YBR136W, strain MEC1, stronger effect = lower value): 0.939
- normalized growth (locus YBR160W, strain CDC28, stronger effect = lower value): 0.943
- normalized growth (locus YDL017W, strain CDC7, stronger effect = lower value): 0.949
- normalized growth (locus YDL028C, strain MPS1, stronger effect = lower value): 0.933
- normalized growth (locus YDL101C, strain DUN1, stronger effect = lower value): 0.965
- normalized growth (locus YDL108W, strain KIN28, stronger effect = lower value): 0.929
- normalized growth (locus YDL132W, strain cdc53, stronger effect = lower value): 0.917
- normalized growth (locus YDL214C, strain PRR2, stronger effect = lower value): 0.809
- normalized growth (locus YDR052C, strain DBF4, stronger effect = lower value): 0.964
- normalized growth (locus YDR054C, strain cdc34, stronger effect = lower value): 0.927
- normalized growth (locus YDR226W, strain ADK1, stronger effect = lower value): 0.945
- normalized growth (locus YDR477W, strain SNF1, stronger effect = lower value): 0.798
- normalized growth (locus YER123W, strain YCK3, stronger effect = lower value): 0.759
- normalized growth (locus YER133W, strain GLC7, stronger effect = lower value): 0.789
- normalized growth (locus YFL009W, strain cdc4, stronger effect = lower value): 0.925
- normalized growth (locus YFL029C, strain CAK1, stronger effect = lower value): 0.941
- normalized growth (locus YFR003C, strain YPI1, stronger effect = lower value): 0.937
- normalized growth (locus YFR019W, strain FAB1, stronger effect = lower value): 0.944
- normalized growth (locus YFR028C, strain CDC14, stronger effect = lower value): 0.935
- normalized growth (locus YGR040W, strain KSS1, stronger effect = lower value): 0.83
- normalized growth (locus YGR052W, strain FMP48, stronger effect = lower value): 0.8
- normalized growth (locus YGR092W, strain DBF2, stronger effect = lower value): 0.69
- normalized growth (locus YHR030C, strain SLT2, stronger effect = lower value): 0.649 (active)
- normalized growth (locus YHR079C, strain IRE1, stronger effect = lower value): 0.667
- normalized growth (locus YHR082C, strain KSP1, stronger effect = lower value): 0.752
- normalized growth (locus YHR205W, strain SCH9, stronger effect = lower value): 0.659
- normalized growth (locus YIL147C, strain SLN1, stronger effect = lower value): 0.943
- normalized growth (locus YJL095W, strain BCK1, stronger effect = lower value): 0.671
- normalized growth (locus YJL128C, strain PBS2, stronger effect = lower value): 0.954
- normalized growth (locus YJL157C, strain FAR1, stronger effect = lower value): 0.842
- normalized growth (locus YJR016C, strain ILV3, stronger effect = lower value): 0.931
- normalized growth (locus YJR066W, strain TOR1 (second series), stronger effect = lower value): 0.86
- normalized growth (locus YJR066W, strain TOR1, stronger effect = lower value): 0.742
- normalized growth (locus YKL048C, strain ELM1, stronger effect = lower value): 0.899
- normalized growth (locus YKL067W, strain YNK1, stronger effect = lower value): 0.817
- normalized growth (locus YKL101W, strain HSL1, stronger effect = lower value): 0.829
- normalized growth (locus YKL193C, strain SDS22, stronger effect = lower value): 0.926
- normalized growth (locus YKL203C, strain TOR2, stronger effect = lower value): 0.792
- normalized growth (locus YLR113W, strain HOG1, stronger effect = lower value): 0.613 (active)
- normalized growth (locus YLR133W, strain CKI1, stronger effect = lower value): 0.843
- normalized growth (locus YLR403W, strain SFP1, stronger effect = lower value): 0.748
- normalized growth (locus YML070W, strain DAK1, stronger effect = lower value): 0.788
- normalized growth (locus YMR001C, strain CDC5, stronger effect = lower value): 0.935
- normalized growth (locus YMR205C, strain PFK2 (second series), stronger effect = lower value): 0.831
- normalized growth (locus YMR277W, strain FCP1, stronger effect = lower value): 0.932
- normalized growth (locus YNL006W, strain LST8, stronger effect = lower value): 0.939
- normalized growth (locus YNL020C, strain ARK1, stronger effect = lower value): 0.828
- normalized growth (locus YNL161W, strain CBK1, stronger effect = lower value): 0.945
- normalized growth (locus YNL183C, strain NPR1, stronger effect = lower value): 0.652
- normalized growth (locus YNL207W, strain RIO2, stronger effect = lower value): 0.936
- normalized growth (locus YNL222W, strain SSU72, stronger effect = lower value): 0.929
- normalized growth (locus YNL307C, strain MCK1 (second series), stronger effect = lower value): 0.83
- normalized growth (locus YOL078W, strain AVO1, stronger effect = lower value): 0.923
- normalized growth (locus YOL136C, strain PFK27, stronger effect = lower value): 0.798
- normalized growth (locus YOR061W, strain CKA2, stronger effect = lower value): 0.85
- normalized growth (locus YOR119C, strain RIO1, stronger effect = lower value): 0.847
- normalized growth (locus YOR231W, strain MKK1, stronger effect = lower value): 0.672
- normalized growth (locus YOR329C, strain SCD5, stronger effect = lower value): 0.959
- normalized growth (locus YPL031C, strain PHO85, stronger effect = lower value): 0.741
- normalized growth (locus YPL153C, strain RAD53, stronger effect = lower value): 0.772
- normalized growth (locus YPL204W, strain HRR25, stronger effect = lower value): 0.773
- normalized growth (locus YPL209C, strain IPL1, stronger effect = lower value): 0.947
- normalized growth (locus YPL256C, strain CLN2, stronger effect = lower value): 0.631 (active)
- normalized growth (locus YPR025C, strain CCL1, stronger effect = lower value): 0.943
- normalized growth (locus YPR106W, strain ISR1, stronger effect = lower value): 0.944
- normalized growth (locus YPR111W, strain DBF20, stronger effect = lower value): 0.918
- normalized growth (strain NNK1, stronger effect = lower value): 0.927
- normalized growth (strain TSCII, stronger effect = lower value): 0.927
